# Molecular target: Sister chromatid cohesion protein 2 (UniProt Q04002)
# Assay: cross-link between two proteins; cross-linking mass spectrometry
# Chain of UniProt Q04002 (Q04002 whole entry): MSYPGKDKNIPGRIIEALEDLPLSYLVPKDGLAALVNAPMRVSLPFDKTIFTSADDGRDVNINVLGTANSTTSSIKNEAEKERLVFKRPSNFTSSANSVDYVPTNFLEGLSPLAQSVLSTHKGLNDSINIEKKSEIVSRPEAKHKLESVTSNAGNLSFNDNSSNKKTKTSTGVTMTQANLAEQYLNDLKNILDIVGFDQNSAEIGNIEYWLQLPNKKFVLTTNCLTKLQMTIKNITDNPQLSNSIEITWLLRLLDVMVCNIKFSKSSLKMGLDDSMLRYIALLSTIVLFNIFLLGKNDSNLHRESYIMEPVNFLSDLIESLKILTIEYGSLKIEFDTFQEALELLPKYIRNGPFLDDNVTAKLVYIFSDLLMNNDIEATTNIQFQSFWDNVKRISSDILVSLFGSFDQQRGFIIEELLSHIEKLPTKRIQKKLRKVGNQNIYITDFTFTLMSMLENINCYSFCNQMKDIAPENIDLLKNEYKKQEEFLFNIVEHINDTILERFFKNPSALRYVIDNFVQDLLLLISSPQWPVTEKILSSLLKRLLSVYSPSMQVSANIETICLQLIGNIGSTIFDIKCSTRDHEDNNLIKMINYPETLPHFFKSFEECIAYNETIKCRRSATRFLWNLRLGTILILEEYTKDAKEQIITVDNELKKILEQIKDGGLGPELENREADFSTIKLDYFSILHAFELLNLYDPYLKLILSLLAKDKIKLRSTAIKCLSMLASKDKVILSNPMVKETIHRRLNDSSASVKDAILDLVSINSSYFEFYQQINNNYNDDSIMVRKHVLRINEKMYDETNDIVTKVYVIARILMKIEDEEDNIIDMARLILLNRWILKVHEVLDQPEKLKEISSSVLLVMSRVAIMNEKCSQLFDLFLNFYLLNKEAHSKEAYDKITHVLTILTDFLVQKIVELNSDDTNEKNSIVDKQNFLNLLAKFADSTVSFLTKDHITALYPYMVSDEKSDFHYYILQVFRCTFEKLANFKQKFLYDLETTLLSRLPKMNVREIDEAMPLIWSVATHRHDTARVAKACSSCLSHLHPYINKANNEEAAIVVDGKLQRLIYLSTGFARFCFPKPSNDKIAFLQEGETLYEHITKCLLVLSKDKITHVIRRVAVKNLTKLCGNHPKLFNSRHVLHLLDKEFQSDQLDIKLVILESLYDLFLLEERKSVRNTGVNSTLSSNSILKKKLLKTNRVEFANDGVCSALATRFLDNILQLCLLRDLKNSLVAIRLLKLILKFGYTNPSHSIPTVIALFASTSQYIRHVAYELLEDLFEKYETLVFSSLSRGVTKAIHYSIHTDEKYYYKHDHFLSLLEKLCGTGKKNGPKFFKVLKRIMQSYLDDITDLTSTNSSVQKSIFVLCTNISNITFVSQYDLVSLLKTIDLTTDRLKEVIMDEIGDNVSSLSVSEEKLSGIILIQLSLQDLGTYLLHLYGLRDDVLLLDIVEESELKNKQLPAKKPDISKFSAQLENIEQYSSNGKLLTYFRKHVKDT
substance,measurement,value
"MAU2 chromatid cohesion factor homolog, P40090",listed as a hit,yes
